ULK1 inh: inhibitors of human ULK1 kinase; 30,000 compounds, 1.9% hits; inhibition, % at 5.96 µM; AlphaScreen Atg13 phosphorylation by ULK1, luminescence; in the data active means inhibition above about 43%
ASK1 inh: human ASK1 kinase inhibition, primary screen | Q99683 | AID 1159602 | AlphaScreen MKK6 phosphorylation by ASK1, luminescence | inhibition, % at 7.44 µM | 22,000 compounds, 0.99% hits; in the data active means inhibition above about 35%
Of the large screens only hits and unclear results are named; the others gave an inactive call; ! = not active in a repeat. Compounds with a hit are over-represented: about 2.5% of the library has one in this group of screens.

Fc1cc(-c2nc(Nc3cccc(CN4CCOCC4)c3)ncc2F)cc(N2CCOCC2)c1	ULK1 inh 45
CNC(=O)c1ccccc1Nc1cc(Nc2ccc(N3CCOCC3)cn2)ncc1C(F)(F)F	ULK1 inh 91
CNC(=O)c1cccc(Nc2cc(Nc3ccc(N4CCOCC4)cc3OC)ncc2C(F)(F)F)c1	none
CCCCNC(=O)c1ccc(Cl)cc1O	ULK1 inh 43! (no result: ASK1 inh)
C=C1c2cccc(O)c2C(O)=C2C(=O)[C@]3(O)C(O)=C(C(N)=O)C(=O)[C@@H](N(C)C)[C@@H]3[C@@H](O)[C@H]12	ULK1 inh 64 (no result: ASK1 inh)
Cc1cc(Nc2ncc(Cl)c(Nc3ccccc3C(N)=O)n2)ccc1N1CCOCC1	ULK1 inh 70
Cc1cnc(CNc2cc(-c3cccnc3)nc(-c3ccccn3)n2)nc1	none (no result: ASK1 inh)
Oc1ccc(CCNc2nc(Nc3ccc(C(F)(F)F)cc3)nc3c2ncn3-c2ccccc2)cc1	none
NC(=O)c1nccnc1Nc1ccnc(Nc2ccc(N3CCOCC3)cc2)c1	none
Cc1ncn(-c2ccc(Nc3nccc(-c4ccc(NS(C)(=O)=O)cc4)n3)cc2)n1	ULK1 inh 57
NC(=O)c1cncc(-c2ccccc2)c1	none
Oc1ccc(CCNc2nc(Nc3ccc4ncccc4c3)nc3nc[nH]c23)cc1	ULK1 inh 60
c1ccc(Nc2nc(NCCN3CCOCC3)c3ncn(C4CCCCC4)c3n2)cc1	none
O=C(NC1CC1)c1ccc(-c2cc(NCc3nc4ccccc4[nH]3)ncn2)cc1	none
CNC(=O)c1ccccc1Nc1cc(Nc2cccc(C)n2)ncc1C(F)(F)F	ULK1 inh 90
Oc1ccc(CCNc2nc(Nc3cnccn3)nc3c2ncn3C2CCCCC2)cc1	ULK1 inh 44
Cc1cnc(Nc2ccc(-n3ccnc3)cc2)nc1NC1CC1	ULK1 inh 52
O=C(Nc1cc(F)c(-c2cn[nH]c2)c(F)c1)C1COc2ccccc2C1 (centres undefined)	none
FC(F)(F)c1ccc(Cn2cnc3c(Nc4ccc(N5CCOCC5)cc4)nc(Nc4ccccc4)nc32)cc1	none
COc1cccc(C(=O)c2oc3cc(NC(=O)c4ccccc4F)ccc3c2C)c1	none (no result: ASK1 inh)
COc1ccc(-c2ncc(C(=O)NC3CCN(Cc4ccccc4)CC3)s2)cc1	none
COc1cc(Nc2nc(-c3ccccc3)ncc2C)cc(OC)c1OC	ULK1 inh 49
O=C(NC1CC1)c1ccc2nc(Nc3ccc(N4CCOCC4)cc3)sc2c1	none
c1ccc(Nc2cc(Nc3ccc4c(c3)OCO4)ncn2)cc1	none
FC(F)(F)c1ccc(Cn2cnc3c(NC4CCN(Cc5ccccc5)CC4)nc(N4CCN(Cc5ccc6c(c5)OCO6)CC4)nc32)cc1	none
c1ccc(CNc2ccnc(NCc3ccc4c(c3)OCO4)n2)cc1	none
CCN(CC)c1nc(Nc2ccccc2)nc(Nc2ccc(N3CCOCC3)cc2)n1	none
COc1cc(N2CCOCC2)ccc1Nc1cc(N2Cc3ccccc3C2=O)c(C(F)(F)F)cn1	none
Cn1c(Nc2nc(Nc3ccc4c(c3)OCO4)c3[nH]cnc3n2)nc2ccccc21	none
NC(=O)c1ccccc1Nc1nc(Nc2ccc(Cl)cc2)ncc1Cl	none
NC(=O)c1cc(Nc2ccc(N3CCOCC3)cc2)nc2ccccc12	none
c1cc(Cn2cccn2)cc(Nc2nccc(-c3cncc(N4CCOCC4)c3)n2)c1	ULK1 inh 80
Cn1cc(-c2ccc3cnc(Nc4ccc(-n5cnc(N6CCOCC6)n5)cc4)nc3c2C2CC2)cn1	none
COc1cc(NC(=O)c2cccc(-c3cccc(N)c3)c2)cc(OC)c1OC	none
Cc1nc(C)n(-c2ccc(Nc3ncc4ccc(-c5cn[nH]c5)cc4n3)cc2)n1	none
CC(=O)Nc1ccc(Nc2nc(N3CCc4ccccc4C3)ncc2C)cc1	none
N#Cc1cc(-c2ccnc(Nc3ccc(-n4cnc(N5CCNCC5)n4)cc3)n2)cc(N2CCOCC2)c1	none
O=C1CCCN1CCCNc1nc(Nc2ccc(C(F)(F)F)cc2)nc2nc[nH]c12	ULK1 inh 53
CC(C)n1cnc2c(NCc3cccc(C(F)(F)F)c3)nc(Nc3cnccn3)nc21	none
CNC(=O)c1ccccc1Nc1cc(Nc2ccccn2)ncc1C(F)(F)F	ULK1 inh 89
Cn1cc(-c2ccc3cnc(Nc4ccc(-n5cnc(-c6ccccn6)n5)cc4)nc3c2)cn1	none
O=C(Cc1ccc2c(c1)OCO2)Nc1cc(Nc2ccccc2-c2ncn[nH]2)c(C(F)(F)F)cn1	none
CN(C)C(=O)c1cnccc1Nc1ccc(C(=O)NC[C@@H](O)C(=O)N(C)C)cc1	none
COc1ccc(-c2cc(C(=O)NCc3cccc(C(F)(F)F)c3)ccn2)cc1	none
FC(F)(F)c1cccc(CNc2ccnc(-c3ccc(N4CCOCC4)nc3)n2)c1	none
O=c1c(O)c(-c2ccc(O)c(O)c2)oc2cc(O)cc(O)c12	ULK1 inh 46 (no result: ASK1 inh)
COc1cc(N2CCOCC2)ccc1Nc1cc(NC(C)(C)c2ccccc2)c(C(F)(F)F)cn1	none
Cc1nc(-c2cccnc2)cc(N2CCCCC2)n1	none (no result: ASK1 inh)
Cn1ccc(-c2ccccc2Nc2ccnc(Nc3ccc(N4CCOCC4)cc3)c2)n1	none
N#Cc1cc(-c2ccnc(Nc3cccc(CN4CCCCC4)c3)n2)cc(N2CCOCC2)c1	ULK1 inh 79
CCN(CC)CCNC(=O)c1ccc(Nc2cc(Nc3ccccc3C(=O)NC)c(C(F)(F)F)cn2)c(OC)c1	ULK1 inh 90
COc1cc(N2CCOCC2)ccc1Nc1cc(Nc2ccccc2NC(C)=O)c(C(F)(F)F)cn1	ULK1 inh 88
O=C1/C(=C\c2cccs2)N2CCC1CC2	none (no result: ASK1 inh)
COc1nc(N/N=C/c2cccc3ccccc23)nc(N2CCOCC2)n1	none (no result: ASK1 inh)
OC[C@H]1OC(O)[C@H](O)[C@@H](O)[C@H]1O (some centres undefined)	none (no result: ASK1 inh)
OC1CCN(c2ccc(Nc3nccc(-c4cncc(N5CCOCC5)c4)n3)cc2)CC1	ULK1 inh 68
c1ccc(OCCNc2ccnc(-c3ccc(N4CCOCC4)nc3)n2)cc1	none
N#Cc1cc(-c2ccnc(Nc3ccc(N4CCC(O)CC4)cc3)n2)cc(N2CCOCC2)c1	none
Cc1ncc(CSSCc2cnc(C)c(O)c2CO)c(CO)c1O	ULK1 inh 47 (no result: ASK1 inh)
COc1ccc(-c2cncc3ccc(C(=O)NCc4ccccc4)nc23)cc1	none (no result: ASK1 inh)
COc1cc(Nc2nc(Nc3ccccn3)ncc2C)cc(OC)c1OC	ULK1 inh 51
O=C1CCCN1CCn1cnc2c(NC3CC3)nc(Nc3ccncc3)nc21	none
Cc1cc(-c2ccc(N=Nc3ccc4c(S(=O)(=O)O)cc(S(=O)(=O)O)c(N)c4c3O)c(C)c2)ccc1N=Nc1ccc2c(S(=O)(=O)O)cc(S(=O)(=O)O)c(N)c2c1O	ULK1 inh 57 (no result: ASK1 inh)
CS(=O)(=O)Nc1ccc(-c2ccnc(Nc3cccc(S(N)(=O)=O)c3)n2)cc1	ULK1 inh 58
CC(C)N(CCNc1nc(NCc2ccc3c(c2)OCO3)nc2c1ncn2C(C)C)C(C)C	none
O=C(NCCc1ccc(O)cc1)c1ccc2nc(-c3csc4ccccc34)sc2c1	none
COc1ccc(CCNc2ccnc(Nc3ccccn3)n2)cc1	none
Cc1cnc(Nc2ccc(-n3ccnc3)cc2)nc1N	none
COc1ccc2c(c1)CC(C(=O)Nc1ccc(-c3cn[nH]c3)cc1Oc1cccc(NC(C)=O)c1)CO2 (centres undefined)	none
COc1cc(Nc2ncc(C)c(Nc3cc(OC)c(OC)c(OC)c3)n2)cc(OC)c1OC	none
CC(C)C[C@H](O)C(=O)N1CCC(Nc2ccc3[nH]ncc3c2)CC1	ULK1 inh 53

From PubChem
